Molecules are shown by their SMILES. Inconclusive results are not listed. A call without a number means that no potency is given here. Active and inactive are the calls of the source. Calls follow the shape of the full dose curve.

This passage reports Potency and activity change, negative = inhibition results from PubChem BioAssay (NCATS).

Sequence of Nucleoprotein (Lymphocytic choriomeningitis virus (strain Armstrong)) (P09992 whole entry, looked up): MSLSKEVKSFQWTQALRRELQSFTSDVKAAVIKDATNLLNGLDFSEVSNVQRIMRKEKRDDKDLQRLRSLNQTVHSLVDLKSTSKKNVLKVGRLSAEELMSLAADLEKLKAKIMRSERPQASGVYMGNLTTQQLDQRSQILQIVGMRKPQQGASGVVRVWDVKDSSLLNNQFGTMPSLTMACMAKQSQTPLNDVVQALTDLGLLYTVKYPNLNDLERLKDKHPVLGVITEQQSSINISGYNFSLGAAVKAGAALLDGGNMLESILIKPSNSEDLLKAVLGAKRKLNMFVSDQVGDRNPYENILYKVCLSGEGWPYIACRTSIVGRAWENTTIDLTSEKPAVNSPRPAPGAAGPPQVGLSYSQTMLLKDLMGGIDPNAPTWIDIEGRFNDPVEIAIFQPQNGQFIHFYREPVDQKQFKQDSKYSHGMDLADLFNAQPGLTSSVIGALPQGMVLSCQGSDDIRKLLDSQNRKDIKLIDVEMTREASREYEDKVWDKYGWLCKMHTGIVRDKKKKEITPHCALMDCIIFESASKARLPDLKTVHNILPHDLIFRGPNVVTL

One assay addresses Nucleoprotein (Lymphocytic choriomeningitis virus (strain Armstrong)) (UniProt P09992). Briefly: qHTS for Inhibitors of the Functional Ribonucleoprotein Complex (vRNP) of Lymphocytic Choriomeningitis Arenaviruses (LCMV): LCMV Primary Screen - GLuc reporter signal (AID 1347086). Also: nearly all actives have a fitted effect of over 70% in size. The following applies: LCMV minigenome vRNP cell assay, Gaussia luciferase reporter; series mostly up to 57.5 µM.
For `CC1(C)CCC[C@@]2(C)C1CC[C@@](C)(O)[C@@H]2CC[C@@](C)(O)C1CO1` (stereo partly specified), the Potency entry was “inactive”.

`O=C1NC(=O)C(=Cc2ccc(-c3ccc(F)cc3O)o2)S1`: the Potency result is “inactive”.

Take `Nc1nc(F)nc2c1ncn2[C@@H]1O[C@H](COP(=O)(O)O)[C@@H](O)[C@H]1O`: the Potency result is “inactive”.

`O=C1NC(=O)C(=Cc2ccc3nccnc3c2)S1`: the Potency entry is “inactive”.

Turning to `COc1cc(C(=O)O[C@H]2C/C(C)=C/CC[C@@]3(C)O[C@@H]3[C@H](O)[C@@H]2C(C)C)cc(OC)c1OC`, the Potency result is “inactive”.

For `C=CCc1ccc(O)c(-c2ccc(O)c(CC=C)c2)c1`, the Potency entry was “inactive”.

With `C=C1C[C@H](OC(=O)C(C)(O)CCl)C2C(=C)C(=O)O[C@@H]2C2C1C[C@H](O)[C@]2(O)CCl` (stereo partly specified), the Potency result was “inactive”.

On to `COc1ccc(-c2cc(=O)c3c(OC)c(OC)c(OC)c(OC)c3o2)cc1`, for which the Potency entry is “inactive”.

Regarding `COc1cc2c(cc1OC)[C@@H]1Cc3ccc(OC)c(OC)c3CN1CC2`, the Potency entry was “inactive”.

As to `CCS(=O)(=O)N1CC(CC#N)(n2cc(-c3ncnc4[nH]ccc34)cn2)C1`, the Potency entry was “inactive”.

As to `C[C@]12CC[C@H]3C(=CCc4cc(O)ccc43)[C@@H]1CCC2=O`, the Potency result was “inactive”.

Turning to `C[C@@H]1C(=O)O[C@H]2[C@H](O)[C@@]34[C@H]5CC(C(C)(C)C)[C@]36[C@H](OC(=O)[C@H]6O)O[C@]4(C(=O)O5)[C@@]12O` (stereo partly specified), the Potency entry is “inactive”.

Regarding `COc1cc2c(c(OC)c1OC)-c1ccc(OC)c(=O)cc1[C@@H](NC=O)CC2`, the Potency result is “inactive”.

As for `CC(=O)O[C@@]12CO[C@H]1C[C@H](O)[C@@]1(C)C(=O)[C@H](O)C3=C(C)[C@@H](OC(=O)C(O)[C@@H](NC(=O)OC(C)(C)C)c4ccccc4)C[C@@](O)([C@@H](OC(=O)c4ccccc4)[C@@H]21)C3(C)C` (stereo partly specified), the Potency result was “inactive”.

Take `COc1ccc(-c2oc3cc(OC)c(O)c(OC)c3c(=O)c2OC)cc1O`: the Potency result is “inactive”.

With `CC=CC(C)=CC(C)C(=O)CC(O)CC1CC(=O)NC(=O)C1` (stereo unspecified), the Potency result is “inactive”.

With `O=C1NC(=O)C(=Cc2ccc(-c3ccc(F)cc3)o2)S1`, the Potency entry is “inactive”.

With `C=CC(=O)Nc1cc(NC(=O)c2ccc(C)c(NC(=O)c3ccno3)c2)cc(C(F)(F)F)c1`, the Potency entry is “inactive”.

Tested on in another assay: not listed separately
Briefly: Cytotoxicity counterscreen for inhibitors of SARS-CoV-2 cell entry (AID 1645845). Also: nearly all actives have a fitted effect of over 50% in size. Also: potency is read from the fitted curve at half-maximal effect. The following applies: cell viability (SARS-CoV-2 entry assay cells); series mostly up to 57.1 µM. The method, boiled down: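 48 h compound treatment (after 1 h preincubation), HEK293-ACE2 cells, 37 C/5% CO2; ATP luminescence endpoint; normalized to cell wells and media blanks.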
In general terms: Counterscreens check selectivity or assay interference.
`CC(C)C[C@H](NC(=O)CNC(=O)c1cc(Cl)ccc1Cl)B1OC(=O)CC(CC(=O)O)(C(=O)O)O1` (stereo partly specified): the Potency was 0.891 µM (active).

Take `O=C1c2c(O)cc(O)cc2OC(c2ccc(O)c(O)c2)C1O` (stereo unspecified): the Potency entry is “inactive”.

As for `CCc1ccc(/C=C2/SC(=S)NC2=O)cc1`, the Potency is 10 µM (active).

Tested on in the next assay: not listed separately
Briefly: Primary qHTS to identify inhibitors of SARS-CoV-2 cell entry (AID 1645846). Also: nearly all actives have a fitted effect of over 45% in size. Also: potency is read from the fitted curve at half-maximal effect. Conditions: SARS-CoV-2 pseudovirus cell entry assay, luminescence; activity change, negative = inhibition: at 57.1 µM (top of the series) unless noted; series mostly up to 57.1 µM. The procedure, abridged: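 HEK293-ACE2 (Expi293F, stable hACE2), 1500 cells/well, o/n 37C; cpd 23 nL pin, 1 h; MLV-PP w/ SARS-CoV-2-S (Wuhan-Hu-1, Δ19 C-term); 48 h 37C; Bright-Glo luminescence; normalized vs S-PP and bald PP.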
(In general: qHTS replaces the single test concentration by a dilution series.)
On to `N#CNC(=NCCCCCCOc1ccc(Cl)cc1)Nc1ccncc1`, for which the activity change, negative = inhibition is -97%.

For `CC(C)C[C@H](NC(=O)CNC(=O)c1cc(Cl)ccc1Cl)B1OC(=O)CC(CC(=O)O)(C(=O)O)O1` (stereo partly specified), the activity change, negative = inhibition was -99.4%.

As to `CCN(CC)CCCCNc1ncc2c(n1)N(C)C(=O)N(c1c(Cl)c(OC)cc(OC)c1Cl)C2`, the Potency was 6.31 µM (active).

As for `CN1CCc2c(c3ccccc3n2Cc2ccc(C(=O)NO)cc2)C1`, the activity change, negative = inhibition is -18.9%.

For the compound `COC(=O)Nc1ccc(-c2nc(N3CCOCC3)c3cnn(C4CCN(Cc5cccnc5)CC4)c3n2)cc1`, the Potency is 6.31 µM (active).

Regarding `O=C1c2c(O)cc(O)cc2OC(c2ccc(O)c(O)c2)C1O` (stereo unspecified), the activity change, negative = inhibition came out at 4.53%.

Regarding `CCc1ccc(/C=C2/SC(=S)NC2=O)cc1`, the Potency is 31.6 µM (active).

Tested on in another assay: not listed separately
The experiment in a line: VSVG counterscreen qHTS to identify inhibitors of SARS-CoV-2 cell entry (AID 1645847). Also: potency is read from the fitted curve at half-maximal effect; nearly all actives have a fitted effect of over 65% in size. The following applies: VSV-G pseudotyped particle entry, luciferase; series mostly up to 57.2 µM. The method, boiled down: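 Expi293F/hACE2 cells, overnight plating; cpd 1 h, 37C/5% CO2; + VSV-G PP (MLV pseudotyping), 48 h; supernatant removed, Bright-Glo luciferase read. Norm: VSV-G PP and bald PP wells.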
Turning to `COc1ccc(Nc2cc(-c3cnc(N)nc3)nc(N3CCOCC3)n2)cn1`, the Potency was 1.08 µM (active).

For the compound `Cc1ccc2nc(NCCN)c3ncc(C)n3c2c1`, the Potency was 13.6 µM (active).

On to `COC(=O)Nc1ccc(-c2nc(N3CCOCC3)c3cnn(C4CCN(Cc5cccnc5)CC4)c3n2)cc1`, for which the Potency was 9.61 µM (active).
